# B1: unnamed (peptide)
# chain: TKFRISLGLPVGAIM
# B2: unnamed (peptide)
# chain: LTRRFPFLFPFDTRM
# Experiments:
# Test in all cases: SPOT peptide array binding signal intensity (averaged, normalized) (arbitrary units (background-subtracted, floor 0; scale differs between SH3 domains)); higher = stronger binding of the SH3 domain to the peptide
# CaNbp2 = molecular target: CaNbp2
# Outline: (§1)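 GST-fused SH3 domains from four yeast species were expressed in E. coli BL21(DE3), purified on glutathione Sepharose and incubated at 10 μg/ml overnight at 4°C in TBS-based blocking buffer on cellulose membranes carrying synthetic 15-mer peptides, with cysteines replaced by serines. Bound protein was detected with anti-GST antibody, an HRP anti-mouse secondary and luminol, then imaged and quantified with Genespotter. Binding signal is the normalized, background-subtracted spot intensity averaged over replicates, in arbitrary units that differ between domains.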
# CaRvs167 = molecular target: CaRvs167
# Outline: as §1
# CaRvs167-3 = molecular target: CaRvs167-3
# Outline: as §1
# CaSho1 = molecular target: CaSho1
# Outline: as §1
# CaSla1-D1-D2 = molecular target: CaSla1-D1-D2
# Outline: as §1
# CaSla1-D3 = molecular target: CaSla1-D3
# Outline: as §1
# ScAbp1 = molecular target: ScAbp1
# Outline: as §1
# ScBbc1 = molecular target: ScBbc1
# Outline: as §1
# ScBem1-D1 = molecular target: ScBem1-D1
# Outline: as §1
# ScBzz1-D1 = molecular target: ScBzz1-D1
# Outline: as §1
# ScBzz1-D2 = molecular target: ScBzz1-D2
# Outline: as §1
# ScCyk3 = molecular target: ScCyk3
# Outline: as §1
# ScFus1 = molecular target: ScFus1
# Outline: as §1
# ScHof1 = molecular target: ScHof1
# Outline: as §1
# ScHse1 = molecular target: ScHse1
# Outline: as §1
# ScLsb1 = molecular target: ScLsb1
# Outline: as §1
# ScLsb2 = molecular target: ScLsb2
# Outline: as §1
# ScLsb3 = molecular target: ScLsb3
# Outline: as §1
# ScLsb4 = molecular target: ScLsb4
# Outline: as §1
# ScMyo3 = molecular target: ScMyo3
# Outline: as §1
# ScMyo5 = molecular target: ScMyo5
# Outline: as §1
# ScNbp2 = molecular target: ScNbp2
# Outline: as §1
# ScPex13 = molecular target: ScPex13
# Outline: as §1
# ScRvs167 = molecular target: ScRvs167
# Outline: as §1
# ScSho1 = molecular target: ScSho1
# Outline: as §1
# ScSla1-D1-D2 = molecular target: ScSla1-D1-D2
# Outline: as §1
# ScSla1-D3 = molecular target: ScSla1-D3
# Outline: as §1
# SpAbp1-D1 = molecular target: SpAbp1-D1
# Outline: as §1
# SpBbc1 = molecular target: SpBbc1
# Outline: as §1
# SpBzz1-D1 = molecular target: SpBzz1-D1
# Outline: as §1
# SpBzz1-D2 = molecular target: SpBzz1-D2
# Outline: as §1
# SpCyk3 = molecular target: SpCyk3
# Outline: as §1
# SpHof1 = molecular target: SpHof1
# Outline: as §1
# SpHof1-2 = molecular target: SpHof1-2
# Outline: as §1
# SpHof1-3 = molecular target: SpHof1-3
# Outline: as §1
# SpHse1 = molecular target: SpHse1
# Outline: as §1
# SpLsb1 = molecular target: SpLsb1
# Outline: as §1
# SpLsb4 = molecular target: SpLsb4
# Outline: as §1
# SpMyo1 = molecular target: SpMyo1
# Outline: as §1
# SpNbp2 = molecular target: SpNbp2
# Outline: as §1
# SpPex13 = molecular target: SpPex13
# Outline: as §1
# SpRvs167 = molecular target: SpRvs167
# Outline: as §1
# SpSla1-D1-D2 = molecular target: SpSla1-D1-D2
# Outline: as §1
# SpSla1-D3 = molecular target: SpSla1-D3
# Outline: as §1
# AgAbp1 = molecular target: AgAbp1
# Outline: as §1
# AgBbc1 = molecular target: AgBbc1
# Outline: as §1
# AgBem1-D1 = molecular target: AgBem1-D1
# Outline: as §1
# AgBzz1-D1 = molecular target: AgBzz1-D1
# Outline: as §1
# AgBzz1-D2 = molecular target: AgBzz1-D2
# Outline: as §1
# AgCyk3 = molecular target: AgCyk3
# Outline: as §1
# AgFus1 = molecular target: AgFus1
# Outline: as §1
# AgHof1 = molecular target: AgHof1
# Outline: as §1
# AgHse1 = molecular target: AgHse1
# Outline: as §1
# AgLsb1 = molecular target: AgLsb1
# Outline: as §1
# AgLsb4 = molecular target: AgLsb4
# Outline: as §1
# AgMyo5 = molecular target: AgMyo5
# Outline: as §1
# AgNbp2 = molecular target: AgNbp2
# Outline: as §1
# AgRvs167 = molecular target: AgRvs167
# Outline: as §1
# AgSho1 = molecular target: AgSho1
# Outline: as §1
# AgSla1-D1-D2 = molecular target: AgSla1-D1-D2
# Outline: as §1
# AgSla1-D3 = molecular target: AgSla1-D3
# Outline: as §1
# CaAbp1-D1 = molecular target: CaAbp1-D1
# Outline: as §1
# CaAbp1-D2 = molecular target: CaAbp1-D2
# Outline: as §1
# CaBbc1 = molecular target: CaBbc1
# Outline: as §1
# CaBem1-D1 = molecular target: CaBem1-D1
# Outline: as §1
# CaBzz1-D1 = molecular target: CaBzz1-D1
# Outline: as §1
# CaBzz1-D2 = molecular target: CaBzz1-D2
# Outline: as §1
# CaCyk3 = molecular target: CaCyk3
# Outline: as §1
# CaFus1 = molecular target: CaFus1
# Outline: as §1
# CaHof1 = molecular target: CaHof1
# Outline: as §1
# CaHse1 = molecular target: CaHse1
# Outline: as §1
# CaLsb1 = molecular target: CaLsb1
# Outline: as §1
# CaLsb4 = molecular target: CaLsb4
# Outline: as §1
# CaMyo5 = molecular target: CaMyo5
# Outline: as §1
binder,measurement,setting,value
B1,SPOT peptide array binding signal intensity,CaNbp2,498
same,SPOT peptide array binding signal intensity,CaRvs167,245
same,SPOT peptide array binding signal intensity,CaRvs167-3,2240
same,SPOT peptide array binding signal intensity,CaSho1,1360
same,SPOT peptide array binding signal intensity,CaSla1-D1-D2,126
same,SPOT peptide array binding signal intensity,CaSla1-D3,602
same,SPOT peptide array binding signal intensity,ScAbp1,13
same,SPOT peptide array binding signal intensity,ScBbc1,17
same,SPOT peptide array binding signal intensity,ScBem1-D1,66
same,SPOT peptide array binding signal intensity,ScBzz1-D1,95
same,SPOT peptide array binding signal intensity,ScBzz1-D2,392
same,SPOT peptide array binding signal intensity,ScCyk3,292
same,SPOT peptide array binding signal intensity,ScFus1,2830
same,SPOT peptide array binding signal intensity,ScHof1,2.5
same,SPOT peptide array binding signal intensity,ScHse1,1460
same,SPOT peptide array binding signal intensity,ScLsb1,19.8
same,SPOT peptide array binding signal intensity,ScLsb2,30
same,SPOT peptide array binding signal intensity,ScLsb3,329
same,SPOT peptide array binding signal intensity,ScLsb4,72
same,SPOT peptide array binding signal intensity,ScMyo3,4
same,SPOT peptide array binding signal intensity,ScMyo5,12
same,SPOT peptide array binding signal intensity,ScNbp2,702
same,SPOT peptide array binding signal intensity,ScPex13,65.5
same,SPOT peptide array binding signal intensity,ScRvs167,80.7
same,SPOT peptide array binding signal intensity,ScSho1,2880
same,SPOT peptide array binding signal intensity,ScSla1-D1-D2,333
same,SPOT peptide array binding signal intensity,ScSla1-D3,122
same,SPOT peptide array binding signal intensity,SpAbp1-D1,68
same,SPOT peptide array binding signal intensity,SpBbc1,55
same,SPOT peptide array binding signal intensity,SpBzz1-D1,537
same,SPOT peptide array binding signal intensity,SpBzz1-D2,5
same,SPOT peptide array binding signal intensity,SpCyk3,55
same,SPOT peptide array binding signal intensity,SpHof1,183
same,SPOT peptide array binding signal intensity,SpHof1-2,78.2
same,SPOT peptide array binding signal intensity,SpHof1-3,760
same,SPOT peptide array binding signal intensity,SpHse1,664
same,SPOT peptide array binding signal intensity,SpLsb1,35.5
same,SPOT peptide array binding signal intensity,SpLsb4,100
same,SPOT peptide array binding signal intensity,SpMyo1,20.5
same,SPOT peptide array binding signal intensity,SpNbp2,1390
same,SPOT peptide array binding signal intensity,SpPex13,239
same,SPOT peptide array binding signal intensity,SpRvs167,39.2
same,SPOT peptide array binding signal intensity,SpSla1-D1-D2,6
same,SPOT peptide array binding signal intensity,SpSla1-D3,51.5
B2,SPOT peptide array binding signal intensity,AgAbp1,4
same,SPOT peptide array binding signal intensity,AgBbc1,≤ 0
same,SPOT peptide array binding signal intensity,AgBem1-D1,47
same,SPOT peptide array binding signal intensity,AgBzz1-D1,13
same,SPOT peptide array binding signal intensity,AgBzz1-D2,27
same,SPOT peptide array binding signal intensity,AgCyk3,1
same,SPOT peptide array binding signal intensity,AgFus1,198
same,SPOT peptide array binding signal intensity,AgHof1,43.5
same,SPOT peptide array binding signal intensity,AgHse1,1430
same,SPOT peptide array binding signal intensity,AgLsb1,1.75
same,SPOT peptide array binding signal intensity,AgLsb4,18
same,SPOT peptide array binding signal intensity,AgMyo5,1.5
same,SPOT peptide array binding signal intensity,AgNbp2,36
same,SPOT peptide array binding signal intensity,AgRvs167,3.33
same,SPOT peptide array binding signal intensity,AgSho1,21
same,SPOT peptide array binding signal intensity,AgSla1-D1-D2,25.5
same,SPOT peptide array binding signal intensity,AgSla1-D3,4
same,SPOT peptide array binding signal intensity,CaAbp1-D1,573
same,SPOT peptide array binding signal intensity,CaAbp1-D2,155
same,SPOT peptide array binding signal intensity,CaBbc1,3.25
same,SPOT peptide array binding signal intensity,CaBem1-D1,7
same,SPOT peptide array binding signal intensity,CaBzz1-D1,40
same,SPOT peptide array binding signal intensity,CaBzz1-D2,12.5
same,SPOT peptide array binding signal intensity,CaCyk3,8
same,SPOT peptide array binding signal intensity,CaFus1,1040
same,SPOT peptide array binding signal intensity,CaHof1,0.5
same,SPOT peptide array binding signal intensity,CaHse1,83.5
same,SPOT peptide array binding signal intensity,CaLsb1,≤ 0
same,SPOT peptide array binding signal intensity,CaLsb4,9.5
same,SPOT peptide array binding signal intensity,CaMyo5,13.8
same,SPOT peptide array binding signal intensity,CaNbp2,249
same,SPOT peptide array binding signal intensity,CaRvs167,10.2
same,SPOT peptide array binding signal intensity,CaRvs167-3,43.2
same,SPOT peptide array binding signal intensity,CaSho1,892
same,SPOT peptide array binding signal intensity,CaSla1-D1-D2,30.5
same,SPOT peptide array binding signal intensity,CaSla1-D3,20
same,SPOT peptide array binding signal intensity,ScAbp1,39
same,SPOT peptide array binding signal intensity,ScBbc1,0.5
same,SPOT peptide array binding signal intensity,ScBem1-D1,14
same,SPOT peptide array binding signal intensity,ScBzz1-D1,10
same,SPOT peptide array binding signal intensity,ScBzz1-D2,10
same,SPOT peptide array binding signal intensity,ScCyk3,374
same,SPOT peptide array binding signal intensity,ScFus1,289
same,SPOT peptide array binding signal intensity,ScHof1,0.5
same,SPOT peptide array binding signal intensity,ScHse1,1600
same,SPOT peptide array binding signal intensity,ScLsb1,≤ 0
same,SPOT peptide array binding signal intensity,ScLsb2,≤ 0
same,SPOT peptide array binding signal intensity,ScLsb3,27.5
same,SPOT peptide array binding signal intensity,ScLsb4,≤ 0
same,SPOT peptide array binding signal intensity,ScMyo3,2.5
same,SPOT peptide array binding signal intensity,ScMyo5,1.5
same,SPOT peptide array binding signal intensity,ScNbp2,128
same,SPOT peptide array binding signal intensity,ScPex13,≤ 0
same,SPOT peptide array binding signal intensity,ScRvs167,14.3
same,SPOT peptide array binding signal intensity,ScSho1,335
same,SPOT peptide array binding signal intensity,ScSla1-D1-D2,7
same,SPOT peptide array binding signal intensity,ScSla1-D3,7.5
same,SPOT peptide array binding signal intensity,SpAbp1-D1,195
same,SPOT peptide array binding signal intensity,SpBbc1,≤ 0
same,SPOT peptide array binding signal intensity,SpBzz1-D1,53.5
same,SPOT peptide array binding signal intensity,SpBzz1-D2,≤ 0
same,SPOT peptide array binding signal intensity,SpCyk3,11.5
same,SPOT peptide array binding signal intensity,SpHof1,72.5
same,SPOT peptide array binding signal intensity,SpHof1-2,11.5
same,SPOT peptide array binding signal intensity,SpHof1-3,1320
same,SPOT peptide array binding signal intensity,SpHse1,1740
same,SPOT peptide array binding signal intensity,SpLsb1,≤ 0
same,SPOT peptide array binding signal intensity,SpLsb4,≤ 0
same,SPOT peptide array binding signal intensity,SpMyo1,7
same,SPOT peptide array binding signal intensity,SpNbp2,69
same,SPOT peptide array binding signal intensity,SpPex13,14
same,SPOT peptide array binding signal intensity,SpRvs167,2.17
same,SPOT peptide array binding signal intensity,SpSla1-D1-D2,2.5
same,SPOT peptide array binding signal intensity,SpSla1-D3,5

# Reference: the supplement of paper PMC4466140
